# Measurements published in PubChem BioAssay (NCI).
# About 79,000 compounds went through this panel and 15% of them were active in at least one assay; those are over-represented in the sample as a whole. Values without a mark were called inactive. Active and inactive are the calls of the source. Cut-off read from the data, not from the text of the source: active = growth inhibition above about 70%; inactive = the rest.
# Columns and labels:
# [1] = NCI Yeast Anticancer Drug Screen. Data for the rad50 strain (AID 155);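 note: 0% = growth of vehicle-only cultures of the same strain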; settings: S. cerevisiae rad50 strain growth inhibition, active compounds read high
# How it was run: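 A DNA repair-deficient yeast mutant serves as the test organism; compound-induced growth inhibition is calculated against vehicle-treated cells.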
# [2] = NCI Yeast Anticancer Drug Screen. Data for the mec2-1 strain (AID 157); settings: S. cerevisiae mec2-1 strain, active compounds read high
# How it was run: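 Vehicle-treated cultures served as reference for growth inhibition of compound-exposed mec2-1 yeast.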
# [3] = NCI Yeast Anticancer Drug Screen. Data for the sgs1 mgt1 strain (AID 161);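 note: 0% = growth of cultures given vehicle only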; settings: S. cerevisiae sgs1 mgt1 strain, active compounds read high
# How it was run: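 Read-out: growth inhibition vs vehicle controls. Cells: mutant yeast strain deficient in DNA damage repair.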
# [4] = NCI Yeast Anticancer Drug Screen. Data for the cln2 rad14 strain (AID 165);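 note: 0% = growth equal to vehicle treated cultures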; settings: S. cerevisiae cln2 rad14 strain, active compounds read high
# How it was run: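 Each compound was tested on cln2 rad14 yeast. Inhibition of growth was calculated against vehicle-exposed controls.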
# [5] = NCI Yeast Anticancer Drug Screen. Data for the bub3 strain (AID 167); settings: S. cerevisiae bub3 mutant strain, active compounds read high
# How it was run: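 Inhibition values come from growth of compound-treated mutant yeast normalised to vehicle-treated controls.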
# [6] = NCI Yeast Anticancer Drug Screen. Data for the mlh1 rad18 strain (AID 175); settings: S. cerevisiae mlh1 rad18 strain growth inhibition, active compounds read high
# How it was run: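 Vehicle-treated cultures served as the reference for growth inhibition in a yeast strain carrying DNA damage repair alterations exposed to each compound.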
# [7] = at 5.0 µM (retest, dose inferred, filed as 0.5)
# [8] = at 50.0 µM (retest, dose inferred, filed as 5.0)
Structure (SMILES),"growth inhibition [1, 7] [%]","growth inhibition [1, 8]",growth inhibition ([1]; at 50.0 µM),"growth inhibition [2, 7] [%]","growth inhibition [2, 8]",growth inhibition ([2]; at 50.0 µM),"growth inhibition [3, 7] [%]","growth inhibition [3, 8]",growth inhibition ([3]; at 50.0 µM),"growth inhibition [4, 7] [%]","growth inhibition [4, 8]",growth inhibition ([4]; at 50.0 µM),"growth inhibition [5, 7] [%]","growth inhibition [5, 8]",growth inhibition ([5]; at 50.0 µM),"growth inhibition [6, 7]","growth inhibition [6, 8]",growth inhibition ([6]; at 50.0 µM)
CC(=O)CC1(O)C(=O)Nc2ccc(Br)cc21 (configuration not stated),1,-2%,39%,0,-3%,6.3%,-2,1%,10.8%,-3,8%,60.1%,6,2%,0.8%,-5%,-8%,5.25%
COc1ccc2c(Cc3cc(Cl)ccc3O)cncc2c1O,-1,32%,50.1%,-8,60%,31.6%,-5,51%,29.7%,3,-4%,40%,-2,31%,96% (active),16%,62%,82.3% (active)
O=S1(=O)CC2C1C1(Cl)OC2(Cl)c2ccccc21 (configuration not stated),2,13%,75.2% (active),16,9%,-9.25%,2,6%,31.1%,-45,17%,-1.65%,-3,-9%,21.4%,1%,1%,27.6%
ON=C1Cc2ccccc2-c2ccccc2C1,2,1%,-23%,2,5%,-11.1%,8,4%,-3.3%,1,7%,39.2%,-5,1%,6.1%,-3%,-2%,17.1%
CC1CN(CC2CCCCCCCCCCC2=O)CC(C)O1 (configuration not stated),59,74% (active),73.5% (active),25,45%,65.5%,52,53%,83.8% (active),62,59%,60.4%,67,79% (active),75.8% (active),74% (active),86% (active),69.9%
Oc1ccc(O)c2c1CC=C(Cl)C2,10,48%,52.4%,12,57%,52.9%,13,55%,33%,-1,86% (active),24.9%,26,83% (active),56.5%,17%,75% (active),59.8%
O=C(O)CSCc1cc2c3ccccc3sc2c2ccccc12,49,99% (active),97.9% (active),29,99% (active),97.2% (active),30,98% (active),93.2% (active),52,99% (active),97.7% (active),31,99% (active),96.8% (active),35%,99% (active),98.5% (active)
COC(=O)CCC(NC(=S)N/N=C(\C)c1cnc2ccccc2n1)C(=O)OC (configuration not stated),12,12%,34.1%,1,1%,16.2%,-5,-5%,67.1%,10,10%,11.1%,12,12%,26.8%,15%,15%,31.4%
O=C1/C(=C/c2ccccc2)CCC/C1=C\c1ccc(O)c(CN2CCCCC2)c1,25,42%,-4.05%,16,27%,1.95%,26,47%,88.8% (active),18,12%,74.9% (active),21,32%,82.2% (active),25%,44%,90.8% (active)
